# Data taken from the supplement of paper PMC12636033.
# ± gives the standard deviation of the averaged measurements. In all, about 33,000 sequences were measured (“E-score (rank enrichment, -0.5 to 0.5)”: median about -0.0068, highest 2% from about 0.24 on). The list comes from a sample in which the highest values are over-represented; it also holds similar and randomly drawn sequences.
# System: muMax20 (Max(13-93) K31hArg/K57hArg, M65Nle)
# Experiment: PBM 8-mer E-score (E-score (rank enrichment, -0.5 to 0.5)); higher = stronger preferential binding
# Procedure: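 Protein binding microarray (universal PBM chip covering all 10-mers in fixed probe flanks) with chemically synthesized human Max(13-93) bHLH-LZ analogs (not full-length Max) bearing noncanonical residues (hArg, Tha, Aib, Nle at 65) and aromatic Cys staples. Read-out per 8-mer (and its reverse complement): E-score (rank-based enrichment, -0.5 to 0.5) and Z-score of median probe intensity.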
row,Sequence,PBM 8-mer E-score
1,AACACTCT,-0.00142 ± 0.039
2,GCAAGGCA,0.0264 ± 0.067
3,ATAGTAAT,0.158 ± 0.027
4,AATATTGG,0.101 ± 0.094
5,GCTGATTA,0.292 ± 0.073
6,GATAGTAC,0.0698 ± 0.03
7,AATGCATG,0.237 ± 0.073
8,ATGACTGG,-0.0322 ± 0.039
9,ACAATAAA,0.275 ± 0.025
10,AAAAGACC,0.0838 ± 0.031
11,CAGTCATA,0.0326 ± 0.1
12,CAGGGCAC,-0.0777 ± 0.0056
13,ATTAACAA,0.246 ± 0.052
14,CACATGGG,0.181 ± 0.052
15,CATATTAC,0.0522 ± 0.03
16,CCCGAACC,-0.159 ± 0.21
17,ATACAACC,-0.0691 ± 0.073
18,CATAGCAC,0.258 ± 0.0042
19,GCACCCGA,-0.265 ± 0.009
20,AAACATGA,0.169 ± 0.031
21,AAAACAAT,0.265 ± 0.029
22,CGACGGTC,-0.172 ± 0.15
23,ACATAGGC,0.126 ± 0.0047
24,ACGCTCGC,0.0344 ± 0.16
25,ATATTAAC,0.196 ± 0.0065
26,GCCCCAAC,0.167 ± 0.046

row,Sequence,PBM 8-mer E-score
1,ATCTCCGG,-0.11 ± 0.16
2,CATGCCAA,0.158 ± 0.078
3,CCCCCGCC,-0.0877 ± 0.065
4,CAAGGTAA,0.0156 ± 0.05
5,CAATAACG,0.0808 ± 0.07
6,CACGGGAG,0.00455 ± 0.05
7,GTTAGAAC,-0.0507 ± 0.042
8,GTTAGTTA,0.251 ± 0.048
9,GCAGATCA,-0.15 ± 0.0073
10,ATAGTTAG,0.0831 ± 0.052
11,AACTTGAT,0.198 ± 0.024
12,TACGTGCA,0.155 ± 0.0056
13,CTAACTAA,0.00786 ± 0.039
14,CAGGCTCA,-0.0417 ± 0.019
15,AGCGTTTG,-0.169 ± 0.14
16,CTATGTGA,0.0996 ± 0.088
17,ACGACACA,-0.0466 ± 0.022
18,CGACTGCC,-0.163 ± 0.0073
19,CTTAGTAA,0.0409 ± 0.1
20,ATCTAGTA,-0.00587 ± 0.017
21,CGTTCGAA,-0.071 ± 0.086
22,ACGATTAA,0.0506 ± 0.14
23,ACATGCTC,0.237 ± 0.091
24,AACGAATT,0.236 ± 0.0088
25,ATATAATA,0.302 ± 0.0079
26,GAGCCAAC,-0.0474 ± 0.026

row,Sequence,PBM 8-mer E-score
1,GCCACCCC,-0.0921 ± 0.047
2,GTTCTTGA,0.0649 ± 0.045
3,CGTTGGGA,-0.0152 ± 0.0038
4,AACAGTAA,-0.00834 ± 0.034
5,ATGTATTA,0.22 ± 0.012
6,CTGCCTTC,-0.136 ± 0.047
7,CTTAGACC,-0.135 ± 0.073
8,ACCTATAT,0.265 ± 0.0044
9,AAAGACGG,0.0825 ± 0.019
10,ATAAACTC,0.117 ± 0.039
11,GTACCATA,0.0347 ± 0.038
12,TGGGTTAA,0.053 ± 0.046
13,AATTATAA,0.189 ± 0.036
14,CGGGAGTC,-0.0836 ± 0.032
15,ACGTTCCT,0.0666 ± 0.011
16,ACCCCGAG,-0.142 ± 0.045
17,AAAAAACA,0.272 ± 0.11
18,GCATCAGA,0.0605 ± 0.012
19,ATGCCCAG,-0.219 ± 0.063
20,ATCAACAT,0.241 ± 0.022
21,AATTAGTA,0.28 ± 0.034
22,CCTAAGAC,0.0353 ± 0.033
23,CCGTCGTC,-0.109 ± 0.011
24,GAGAGTCA,0.0012 ± 0.088
25,CTTATTTA,0.0812 ± 0.083
26,AATAAACA,0.171 ± 0.075

row,Sequence,PBM 8-mer E-score
1,AGTGCCTA,-0.109 ± 0.091
2,CGCCGTGA,-0.131 ± 0.031
3,ATGCATGA,0.276 ± 0.055
4,ATACCTAC,0.129 ± 0.12
5,GAAACACA,0.0586 ± 0.066
6,ATGCTCAA,0.0249 ± 0.035
7,AAGACACT,0.186 ± 0.0044
8,ACTACATC,0.224 ± 0.007
9,CTAACATC,0.042 ± 0.045
10,GCAATAAC,0.138 ± 0.014
11,ATTTGTCA,0.123 ± 0.0081
12,GCCCCTAC,0.00167 ± 0.035
13,ATTTTATA,0.231 ± 0.038
14,TCACTCCA,-0.0737 ± 0.21
15,ATACATTC,0.244 ± 0.0028
16,ATCTCAAT,0.0437 ± 0.22
17,ATACTTCA,0.0693 ± 0.032
18,AGCTTTAT,-0.0838 ± 0.085
19,AGTTATAA,0.181 ± 0.096
20,AAACATGT,0.331 ± 0.04
21,ATTATGTG,0.164 ± 0.049
22,ATACAGTG,0.2396 ± 0.0022
23,GTCTAGTA,0.252 ± 0.03
24,TATGGAAA,0.148 ± 0.034
25,ATAGAATA,0.245 ± 0.029
26,CTATACCC,-0.0276 ± 0.12

row,Sequence,PBM 8-mer E-score
1,CCGTGTCA,-0.0799 ± 0.0084
2,CATATTAA,0.297 ± 0.012
3,CCGAGGAA,0.0622 ± 0.053
4,CTACTTCA,0.00799 ± 0.001
5,CATGCACA,0.317 ± 0.082
6,ACGTCTGA,-0.0769 ± 0.16
7,ATACCATG,0.0838 ± 0.02
8,CACATGGC,0.269 ± 0.088
9,TCATATAA,0.227 ± 0.06
10,GGCTCCCA,-0.218 ± 0.099
11,GGTATACA,0.109 ± 0.022
12,GAATCAGA,-0.0136 ± 0.14
13,GCTTTTTA,0.292 ± 0.084
14,ATATAAAT,0.308 ± 0.0047
15,ACTCCATC,-0.129 ± 0.053
16,AAACACGA,0.194 ± 0.04
17,ATAAGGTA,0.244 ± 0.019
18,ATCCTTGG,-0.0154 ± 0.11
19,AACTTCGA,0.0671 ± 0.04
20,CTAACTCA,0.0355 ± 0.056
21,ATTCATTC,0.287 ± 0.035
22,ACCGGACT,-0.151 ± 0.13
23,AACAACGA,0.147 ± 0.012
24,ACGTGTAC,0.233 ± 0.056
25,GTATTGAA,0.209 ± 0.047
26,AGCCGGTC,-0.295 ± 0.086

row,Sequence,PBM 8-mer E-score
1,GCGAAATA,0.104 ± 0.11
2,CACGCGAC,0.245 ± 0.15
3,GCATTGCA,0.14 ± 0.028
4,TCACGTGA,0.442 ± 0.044
5,ATATACAA,0.229 ± 0.069
6,CTCGGTTC,-0.185 ± 0.018
7,AACGACCA,0.0599 ± 0.047
8,CCTTTTTA,0.0863 ± 0.063
9,ACCCCCTG,-0.181 ± 0.16
10,AACTACAA,0.0818 ± 0.066
11,CCACGTAG,-0.156 ± 0.06
12,CGTGTATA,0.2 ± 0.044
13,CCGGACCC,-0.294 ± 0.09
14,ATATCTTC,0.273 ± 0.027
15,CTATACTA,0.081 ± 0.083
16,GATAAACA,0.136 ± 0.05
17,AATAGTAA,0.152 ± 0.012
18,ATAATCAG,0.32 ± 0.072
19,ATGCATGG,0.132 ± 0.097
20,CACGCGGG,0.154 ± 0.086
21,TCCAGCAA,0.0563 ± 0.029
22,AACGGCCT,0.269 ± 0.11
23,ATGATATA,0.266 ± 0.048
24,GACATATC,0.135 ± 0.032
25,TATAAACA,0.234 ± 0.022
26,ACAAAAAT,0.241 ± 0.05

row,Sequence,PBM 8-mer E-score
1,ATGCATCA,0.276 ± 0.059
2,ATATAAGA,0.262 ± 0.064
3,AACACCAA,0.239 ± 0.018
4,CTAAAGAA,0.0925 ± 0.088
5,CAAAGATG,0.0977 ± 0.0035
6,ATGGTAAG,0.0283 ± 0.054
7,CAAGTCGC,-0.102 ± 0.035
8,ACAAAACG,0.187 ± 0.013
9,GCGAAGCA,0.0453 ± 0.032
10,TCCGCGCA,-0.113 ± 0.072
11,ATGCGATA,-0.0659 ± 0.018
12,ATAGTTAC,0.181 ± 0.06
13,ACATAATA,0.294 ± 0.053
14,ACACACGG,0.00898 ± 0.047
15,GTGTAAAA,0.113 ± 0.016
16,CATACTTC,0.181 ± 0.048
17,CAGTGGGA,-0.0398 ± 0.11
18,AAGCATGT,0.218 ± 0.064
19,CCCCGCCC,0.322 ± 0.043
20,ACAACCAG,0.062 ± 0.026
21,AGGCCGGC,-0.211 ± 0.028
22,AGTTAGCA,0.0279 ± 0.055
23,GTATTAAA,0.178 ± 0.049
24,ACAACATC,0.0572 ± 0.022
25,ACTCCTAT,0.0559 ± 0.1
26,CTATCTAA,0.0704 ± 0.073

row,Sequence,PBM 8-mer E-score
1,AAAAGATG,0.263 ± 0.086
2,AAAACCTC,0.104 ± 0.039
3,TATTTCAA,0.257 ± 0.016
4,AATTGATC,0.0857 ± 0.087
5,AAATTCCA,0.254 ± 0.0063
6,CCGACGTC,-0.172 ± 0.09
7,CTGTACAA,0.045 ± 0.052
8,GGGGCCCC,-0.138 ± 0.039
9,ACGTGGAA,0.195 ± 0.017
10,CAGACACG,-0.0512 ± 0.046
11,AAAGCAGA,0.176 ± 0.01
12,GGGAACGA,-0.0255 ± 0.026
13,GAAACCCC,-0.0104 ± 0.014
14,AGCATTTC,0.141 ± 0.0034
15,GATACATA,0.204 ± 0.044
16,CCACGCGG,0.416 ± 0.005
17,CCGTGGTA,-0.0136 ± 0.0022
18,CACCCGGG,-0.361 ± 0.014
19,GCGTGACC,0.0743 ± 0.024
20,GATTGTAA,0.0589 ± 0.011
21,CAAGAAAC,0.177 ± 0.047
22,GTGTGAAA,0.141 ± 0.027
23,CTCTCTCA,-0.0954 ± 0.052
24,GGAATGGA,-0.00962 ± 0.022
25,AATAAAGA,0.18 ± 0.015
26,CAAGGTAC,0.0659 ± 0.12

row,Sequence,PBM 8-mer E-score
1,GCAGGTGA,-0.0216 ± 0.0013
2,CCTGTCCA,-0.131 ± 0.17
3,CCTTTACC,0.023 ± 0.2
4,TCTGACAA,-0.0236 ± 0.026
5,ACCAACAC,0.174 ± 0.0053
6,GGACGGAA,-0.0931 ± 0.17
7,CACGTGAA,0.368 ± 0.099
8,CCCGCCCG,-0.0341 ± 0.0082
9,AATGGTAT,0.213 ± 0.019
10,GCGACACA,-0.067 ± 0.12
11,CCCACCCA,0.269 ± 0.099
12,ACTGGCTA,-0.11 ± 0.0093
13,GGTACCTA,-0.105 ± 0.16
14,AACTTCTA,-0.0177 ± 0.042
15,ATTTCAAC,0.146 ± 0.078
16,CTTAACAC,0.149 ± 0.092
17,ACACACGA,0.188 ± 0.037
18,AATAGTAG,0.0461 ± 0.02
